According to PubChem BioAssay (EPA / NIEHS):
Records with an inconclusive call do not appear. Active and inactive are the calls of the source. How the source made its calls, unless noted: active means hit-call score of the fitted dose curve at least 0.9, where 1 is the maximum; inconclusive means response in the unintended direction; inactive means score below 0.9.

Key:
[1] = target: Glucocorticoid receptor (Homo sapiens) (UniProt P04150); test: ATG_GR_TRANS: Attagene TRANS-FACTORIAL HepG2 Assay for human Glucocorticoid Receptor (GR) (AID 2282978); conditions: HepG2 Attagene TRANS GR reporter, mRNA transcription;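 further: activators score as hits since higher reporter transcript over DMSO is fitted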
Glucocorticoid receptor (Homo sapiens), sequence (P04150 whole entry, looked up, the tested form may be a part): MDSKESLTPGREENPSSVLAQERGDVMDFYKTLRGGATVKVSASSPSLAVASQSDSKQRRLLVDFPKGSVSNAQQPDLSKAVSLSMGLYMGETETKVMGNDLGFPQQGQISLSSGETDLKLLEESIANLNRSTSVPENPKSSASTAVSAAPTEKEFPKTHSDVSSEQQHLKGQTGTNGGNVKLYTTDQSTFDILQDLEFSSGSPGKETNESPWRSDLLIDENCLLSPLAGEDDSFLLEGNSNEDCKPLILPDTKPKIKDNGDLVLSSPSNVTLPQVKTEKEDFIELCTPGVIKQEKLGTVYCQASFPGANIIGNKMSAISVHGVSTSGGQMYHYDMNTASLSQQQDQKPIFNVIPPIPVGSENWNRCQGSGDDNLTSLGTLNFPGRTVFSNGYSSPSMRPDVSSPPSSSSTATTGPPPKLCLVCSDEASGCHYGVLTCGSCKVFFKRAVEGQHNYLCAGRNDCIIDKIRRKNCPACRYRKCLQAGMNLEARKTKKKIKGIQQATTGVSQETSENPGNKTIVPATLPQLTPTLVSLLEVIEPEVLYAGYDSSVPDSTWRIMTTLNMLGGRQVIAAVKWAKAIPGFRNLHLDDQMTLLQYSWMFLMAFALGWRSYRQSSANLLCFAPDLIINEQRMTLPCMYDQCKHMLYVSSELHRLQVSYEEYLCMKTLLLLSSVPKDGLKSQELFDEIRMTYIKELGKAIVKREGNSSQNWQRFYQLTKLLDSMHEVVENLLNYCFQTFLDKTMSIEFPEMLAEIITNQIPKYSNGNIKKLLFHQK
Method in brief: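 HepG2 cells transiently transfected with multiplexed reporter units in which chimeric NR-GAL4 proteins drive GAL4-UAS reporters; 24 h compound exposure. Reporter mRNA measured by RT-PCR, 6-FAM labelling, HpaI digestion and capillary electrophoresis; gain-of-signal fitted versus DMSO.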

[2] = target: Oxysterols receptor LXR-alpha (Homo sapiens) (UniProt Q13133); test: ATG_LXRa_TRANS: Attagene TRANS-FACTORIAL HepG2 Assay for human Liver X Receptor alpha (LXRa) (AID 2282980); conditions: HepG2 Attagene TRANS reporter, LXRa transactivation
Oxysterols receptor LXR-alpha (Homo sapiens), sequence (Q13133 whole entry, looked up, the tested form may be a part): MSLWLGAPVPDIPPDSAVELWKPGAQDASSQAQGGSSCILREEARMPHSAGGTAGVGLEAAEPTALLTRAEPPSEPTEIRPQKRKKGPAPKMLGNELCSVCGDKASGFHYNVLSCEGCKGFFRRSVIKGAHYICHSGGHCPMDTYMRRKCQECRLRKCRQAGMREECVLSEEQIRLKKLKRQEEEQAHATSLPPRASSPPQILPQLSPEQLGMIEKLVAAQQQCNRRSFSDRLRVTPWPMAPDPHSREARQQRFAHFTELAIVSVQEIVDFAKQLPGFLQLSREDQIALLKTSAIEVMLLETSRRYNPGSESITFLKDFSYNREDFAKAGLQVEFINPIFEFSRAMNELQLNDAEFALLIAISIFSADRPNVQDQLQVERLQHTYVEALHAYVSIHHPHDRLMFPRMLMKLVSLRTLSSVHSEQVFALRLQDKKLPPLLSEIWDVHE
Method in brief: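 Chemical-induced reporter mRNA measured by RT-PCR with fluorescent labelling and capillary electrophoresis after 24 h dosing of transiently transfected HepG2 cells expressing exogenous NR-Gal4 chimeras; increases scored against DMSO baseline.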

[3] = target: Oxysterols receptor LXR-beta (Homo sapiens) (UniProt P55055); test: ATG_LXRb_TRANS: Attagene TRANS-FACTORIAL HepG2 Assay for human Liver X Receptor beta (LXRb) (AID 2282981); conditions: HepG2 Attagene TRANS GAL4-LXRb reporter, mRNA
Oxysterols receptor LXR-beta (Homo sapiens), sequence (P55055 whole entry, looked up, the tested form may be a part): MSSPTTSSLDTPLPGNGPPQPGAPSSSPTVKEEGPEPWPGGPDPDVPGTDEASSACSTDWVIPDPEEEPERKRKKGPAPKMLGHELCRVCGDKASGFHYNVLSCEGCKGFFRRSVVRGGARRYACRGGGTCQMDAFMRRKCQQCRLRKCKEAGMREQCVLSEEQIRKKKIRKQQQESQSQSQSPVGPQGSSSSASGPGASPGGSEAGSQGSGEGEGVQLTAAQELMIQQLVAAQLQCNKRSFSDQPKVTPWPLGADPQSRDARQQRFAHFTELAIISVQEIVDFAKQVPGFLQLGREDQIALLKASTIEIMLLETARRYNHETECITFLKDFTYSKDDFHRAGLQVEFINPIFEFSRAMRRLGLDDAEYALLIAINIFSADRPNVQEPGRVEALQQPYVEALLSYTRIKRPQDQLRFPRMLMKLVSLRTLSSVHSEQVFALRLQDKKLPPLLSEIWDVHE
Method in brief: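 Gain-of-signal mRNA reporter endpoint, DMSO as negative control. Transiently transfected HepG2 cells carrying the NR-Gal4 chimera and GAL4-UAS reporter units were treated 24 h; transcripts quantified by RT-PCR and capillary electrophoresis fluorescence.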

[4] = target: Hepatocyte nuclear factor 4-alpha (Homo sapiens) (UniProt P41235); test: ATG_HNF4a_TRANS: Attagene TRANS-FACTORIAL HepG2 Assay for human Hepatocyte Nuclear Factor 4 alpha (HNF4a) (AID 2282982); conditions: HepG2 HNF4a transactivation reporter, mRNA readout
Hepatocyte nuclear factor 4-alpha (Homo sapiens), sequence (P41235 whole entry, looked up, the tested form may be a part): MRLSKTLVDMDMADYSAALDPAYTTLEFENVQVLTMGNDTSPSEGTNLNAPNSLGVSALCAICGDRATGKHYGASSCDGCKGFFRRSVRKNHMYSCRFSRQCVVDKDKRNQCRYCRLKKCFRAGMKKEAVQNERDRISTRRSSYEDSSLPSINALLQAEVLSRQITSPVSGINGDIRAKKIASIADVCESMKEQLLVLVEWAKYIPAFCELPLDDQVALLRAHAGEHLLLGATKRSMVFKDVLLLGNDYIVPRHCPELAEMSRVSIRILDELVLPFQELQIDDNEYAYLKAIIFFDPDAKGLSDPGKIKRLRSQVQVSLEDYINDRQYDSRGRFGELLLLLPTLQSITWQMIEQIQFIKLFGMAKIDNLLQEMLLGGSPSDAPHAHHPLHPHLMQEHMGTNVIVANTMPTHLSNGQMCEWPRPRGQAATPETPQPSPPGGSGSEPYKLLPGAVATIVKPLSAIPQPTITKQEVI
Method in brief: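 Gain-of-signal mRNA induction, relative to DMSO vehicle, was read after 24 h compound treatment of HepG2 cells bearing transfected GAL4-UAS reporters. Detection used RT-PCR, 6-FAM primer extension and capillary electrophoresis.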

[5] = ATG_M_06_TRANS: Attagene TRANS-FACTORIAL HepG2 Assay for M06 Transcription Factor (Internal Marker) (AID 2282983); conditions: HepG2 Attagene TRANS M06 internal marker reporter;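 on AC50: potency for rise in reporter mRNA above DMSO baseline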
Method in brief: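 Cells: HepG2, transient multi-reporter transfection. Exposure: 24 h. Detection: RT-PCR, 6-FAM labelling, HpaI digestion (2 h, 37 °C), capillary electrophoresis. Baseline: DMSO.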

[6] = ATG_M_32_TRANS: Attagene TRANS-FACTORIAL HepG2 Assay for M32 Transcription Factor (Internal Marker) (AID 2282984); conditions: HepG2 Attagene TRANS M32 internal marker reporter;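 further: transcript level of a background control reporter unit measured by RT-PCR and capillary electrophoresis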
Method in brief: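 Capillary electrophoresis of 6-FAM-labelled reporter fragments gives the signal; data fitted for gain over DMSO negative control. Source: HepG2 cells bearing transient multiple reporter transcription units, 24 h exposure.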

[7] = target: Nuclear receptor subfamily 4 group A member 2 (Homo sapiens) (UniProt P43354); test: ATG_NURR1_TRANS: Attagene TRANS-FACTORIAL HepG2 Assay for human Nuclear Receptor Related Protein 1 (NURR1) (AID 2282985); conditions: HepG2 Attagene TRANS reporter, mRNA readout
Nuclear receptor subfamily 4 group A member 2 (Homo sapiens), sequence (P43354 whole entry, looked up): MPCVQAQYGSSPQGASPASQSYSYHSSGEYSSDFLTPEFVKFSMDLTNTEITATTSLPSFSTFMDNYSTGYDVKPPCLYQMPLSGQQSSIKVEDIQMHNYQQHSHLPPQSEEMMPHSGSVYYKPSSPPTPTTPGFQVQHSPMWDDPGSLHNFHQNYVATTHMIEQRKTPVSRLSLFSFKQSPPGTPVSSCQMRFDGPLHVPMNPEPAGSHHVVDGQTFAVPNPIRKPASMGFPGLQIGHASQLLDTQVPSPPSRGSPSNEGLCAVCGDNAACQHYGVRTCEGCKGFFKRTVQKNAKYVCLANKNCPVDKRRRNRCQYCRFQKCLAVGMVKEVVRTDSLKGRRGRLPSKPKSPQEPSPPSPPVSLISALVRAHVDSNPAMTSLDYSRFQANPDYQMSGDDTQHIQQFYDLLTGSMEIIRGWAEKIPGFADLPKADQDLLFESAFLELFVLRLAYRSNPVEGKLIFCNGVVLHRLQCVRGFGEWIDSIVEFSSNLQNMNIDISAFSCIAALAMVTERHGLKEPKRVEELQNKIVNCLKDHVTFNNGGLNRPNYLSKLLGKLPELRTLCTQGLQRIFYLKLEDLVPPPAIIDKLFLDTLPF
Method in brief: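 HepG2 / transient MRTU transfection / 24 h compound exposure / RT-PCR + CE fluorescence of reporter mRNA / gain-of-signal vs DMSO.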

[8] = target: Transcriptional activator Myb (Homo sapiens) (UniProt P10242); test: ATG_Myb_CIS: Attagene CIS-FACTORIAL HepG2 Assay for human Myeloblastosis (Myb) Proto-Oncogene Transcription Factor (AID 2282986; active means hit-call score of the fitted dose curve at least 0.9, where 1 is the maximum; inactive means score below 0.9); conditions: HepG2 Attagene CIS-FACTORIAL Myb reporter transcription; actives raise or lower the signal
Transcriptional activator Myb (Homo sapiens), sequence (P10242 whole entry, looked up): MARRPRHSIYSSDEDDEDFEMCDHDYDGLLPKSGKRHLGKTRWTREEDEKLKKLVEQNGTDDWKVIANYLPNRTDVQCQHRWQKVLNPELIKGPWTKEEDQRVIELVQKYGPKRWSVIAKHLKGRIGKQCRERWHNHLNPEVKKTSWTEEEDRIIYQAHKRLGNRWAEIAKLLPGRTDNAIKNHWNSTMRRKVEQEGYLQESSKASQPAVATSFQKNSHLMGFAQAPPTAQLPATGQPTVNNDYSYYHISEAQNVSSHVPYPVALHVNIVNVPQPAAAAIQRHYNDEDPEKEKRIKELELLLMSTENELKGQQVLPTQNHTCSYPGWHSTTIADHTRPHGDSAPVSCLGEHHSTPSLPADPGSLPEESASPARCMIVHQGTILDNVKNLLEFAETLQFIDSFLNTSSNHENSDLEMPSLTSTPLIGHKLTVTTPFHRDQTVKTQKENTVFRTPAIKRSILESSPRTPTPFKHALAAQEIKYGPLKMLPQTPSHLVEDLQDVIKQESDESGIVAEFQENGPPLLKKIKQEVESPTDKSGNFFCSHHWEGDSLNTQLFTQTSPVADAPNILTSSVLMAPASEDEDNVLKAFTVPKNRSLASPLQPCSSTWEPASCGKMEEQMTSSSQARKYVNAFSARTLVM
Method in brief: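 HepG2 cells were transiently transfected with cis-regulated multiple reporter transcription units reflecting endogenous Myb activity, then exposed to compound for 24 hours. Reporter mRNA was measured by RT-PCR with capillary electrophoresis; bidirectional fitting versus DMSO baseline.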

[9] = target: Nuclear respiratory factor 1 (Homo sapiens) (UniProt Q16656); test: ATG_NRF1_CIS: Attagene CIS-FACTORIAL HepG2 Assay for human Nuclear Respiratory Factor 1 (NRF1) Orphan Gene (AID 2282987; active means hit-call score of the fitted dose curve at least 0.9, where 1 is the maximum; inactive means score below 0.9); conditions: HepG2 NRF1 cis-element reporter, Attagene multiplex; actives raise or lower the signal
Nuclear respiratory factor 1 (Homo sapiens), sequence (Q16656 whole entry, looked up): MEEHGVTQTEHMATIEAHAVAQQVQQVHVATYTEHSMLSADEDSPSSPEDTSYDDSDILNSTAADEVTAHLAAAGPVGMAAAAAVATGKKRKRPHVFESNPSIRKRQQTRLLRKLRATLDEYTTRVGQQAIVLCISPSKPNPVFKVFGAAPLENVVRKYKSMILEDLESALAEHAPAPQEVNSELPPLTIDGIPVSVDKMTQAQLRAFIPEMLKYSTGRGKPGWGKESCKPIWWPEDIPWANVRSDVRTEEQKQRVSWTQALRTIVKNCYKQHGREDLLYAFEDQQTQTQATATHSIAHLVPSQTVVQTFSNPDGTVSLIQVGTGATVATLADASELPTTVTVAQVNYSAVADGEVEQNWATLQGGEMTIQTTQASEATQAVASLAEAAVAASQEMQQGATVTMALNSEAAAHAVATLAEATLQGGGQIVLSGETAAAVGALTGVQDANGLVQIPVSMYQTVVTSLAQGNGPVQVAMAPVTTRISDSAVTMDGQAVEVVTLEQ
Method in brief: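 HepG2 cells transiently transfected with multiple reporter transcription units under cis-regulatory promoter control, so endogenous transcription-factor activity is read. After 24 h compound exposure, reporter mRNA quantified by RT-PCR, fluorescent labelling, HpaI digestion and capillary electrophoresis; bidirectional fitting versus DMSO.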

[10] = target: Bile acid receptor (Homo sapiens) (UniProt Q96RI1); test: ATG_FXR_TRANS: Attagene TRANS-FACTORIAL HepG2 Assay for Farnesoid X Receptor (FXR) (AID 2282979); conditions: HepG2 Attagene TRANS FXR-GAL4 reporter transcription;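 further: hits raise reporter mRNA above DMSO so AC50 marks FXR activation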
Bile acid receptor (Homo sapiens), sequence (Q96RI1 whole entry, looked up, the tested form may be a part): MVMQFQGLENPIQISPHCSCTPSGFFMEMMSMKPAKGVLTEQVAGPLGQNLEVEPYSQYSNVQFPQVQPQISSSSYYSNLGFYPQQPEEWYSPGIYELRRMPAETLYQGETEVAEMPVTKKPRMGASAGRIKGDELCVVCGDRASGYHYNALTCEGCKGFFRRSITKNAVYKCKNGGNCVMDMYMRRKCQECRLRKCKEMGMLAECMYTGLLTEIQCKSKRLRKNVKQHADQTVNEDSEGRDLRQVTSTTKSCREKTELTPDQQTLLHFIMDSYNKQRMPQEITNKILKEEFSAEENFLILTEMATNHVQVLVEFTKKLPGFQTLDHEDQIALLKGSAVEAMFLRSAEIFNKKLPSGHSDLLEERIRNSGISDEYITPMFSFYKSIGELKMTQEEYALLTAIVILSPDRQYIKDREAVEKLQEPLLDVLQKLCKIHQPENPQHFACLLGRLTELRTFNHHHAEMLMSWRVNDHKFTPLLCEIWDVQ
Method in brief: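 Reporter transcripts from transfected HepG2 cells were measured 24 h after dosing, using RT-PCR with capillary electrophoresis of 6-FAM-labelled fragments. The read-out reflects activity of exogenous FXR-Gal4 chimera on GAL4-UAS units, with induction relative to DMSO.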

Measured: AC50

C=C[Si](C)(C)O[Si](C)(C)C=C
not listed: [10]
inactive: all other assays above

Nc1ccc(Oc2ccc(N)c(N)c2)cc1
not listed: [3] | [4]
inactive: all other assays above

CC1=NN(c2cc(S(=O)(=O)O)ccc2Cl)C(=O)C1N=Nc1ccccc1 (stereo not given)
not listed: [7]
inactive: all other assays above

CCC(C)OC(=O)c1ccc(O)cc1 (stereo not given)
not listed: [10]
inactive: all other assays above

CCCCCCCC/C=C\CCCCCCCC(=O)O
not listed: [4]
inactive: all other assays above

CCOC(F)(F)C(F)(F)C(F)(F)C(F)(F)F
not listed: [3] | [4]
inactive: all other assays above

CCCCCCCCO[C@@H]1O[C@H](CO)[C@@H](O)[C@H](O)[C@H]1O
not listed: [2] | [5]
inactive: all other assays above

Nc1nc2ccccc2[nH]1
inactive: all assays above

C=CC(=O)OCC(Br)CBr (stereo not given)
inactive: [1] | [10] | [6] | [7] | [8] | [9]

CC(C)(C)C1CCCCC1=O (stereo not given)
not listed: [7] | [10]
inactive: all other assays above

O=C(Nc1cccc(C(F)(F)F)c1)c1cc(Br)cc(Br)c1O
active: [9] 172 µM
not listed: [2] | [3]
inactive: all other assays above

CC(=O)[C@@]1(O)CC[C@H]2[C@@H]3C[C@H](C)C4=CC(=O)C=C[C@]4(C)[C@@]3(F)[C@@H](O)C[C@@]21C
inactive: [10] | [2] | [3] | [8] | [9]
active: [1] 0.221 µM

CC=CCO
not listed: [2] | [3] | [9]
inactive: all other assays above

COC(=O)C1=C(C)NC(C)=C(C(=O)OCC(C)C)C1c1ccccc1[N+](=O)[O-] (stereo not given)
active: [9] 15.4 µM
not listed: [3] | [8]
inactive: all other assays above

Oc1ccc(Cl)cc1Cc1cc(Cl)ccc1O
not listed: [6] | [7] | [8]
inactive: all other assays above

c1ccc2c(c1)ccc1cc3c(ccc4ccccc43)cc12
not listed: [5]
inactive: all other assays above

C[Si](C)(C)O[Si](O)(O)O
not listed: [3] | [4] | [6]
inactive: all other assays above

CC(C)c1ccc2c(c1)CC[C@H]1[C@](C)(CN)CCC[C@]21C
active: [5] 5.45 µM
not listed: [6] | [9]
inactive: all other assays above

CC(=O)c1ccc[nH]1
inactive: [1] | [10] | [2] | [3] | [8]

Cc1ccc(C2OC[C@@H]3OC(c4ccc(C)cc4)O[C@H]([C@H](O)CO)[C@@H]3O2)cc1 (stereo not given in full)
inactive: all assays above

CC(=O)NS(=O)(=O)c1ccc(N)cc1
not listed: [6] | [7] | [10]
inactive: all other assays above

c1ccc(-c2ccccn2)nc1
not listed: [6] | [9] | [10]
inactive: all other assays above

CCN(CCC#N)c1ccc(N=Nc2c(Cl)cc([N+](=O)[O-])cc2Cl)cc1
not listed: [6] | [10]
inactive: all other assays above

C=C(C)C(=O)OCCO
not listed: [10]
inactive: all other assays above

O=C(c1ccccc1)c1ccc(O)c(O)c1O
not listed: [10]
inactive: all other assays above

O=C1c2cccc(O)c2C(=O)c2c(O)cc(CO)cc21
inactive: [1] | [10] | [2] | [7] | [8] | [9]

CC(=O)OC1C2(C)CCC(C2)C1(C)C (stereo not given)
inactive: [1] | [2] | [3] | [4] | [5] | [7]

CCOc1nc(F)cc2nc(S(=O)(=O)Nc3c(Cl)cccc3C(=O)OC)nn12
not listed: [2] | [6] | [7]
inactive: all other assays above

O=c1[nH]nc(-c2ccc([N+](=O)[O-])o2)o1
not listed: [7] | [10]
inactive: all other assays above

Cc1cnc(NC(=O)C2=C(O)c3ccccc3S(=O)(=O)N2C)s1
inactive: [1] | [10] | [2] | [5] | [7] | [8]

O=C(Nc1ccccc1)c1ccccc1O
not listed: [6] | [10]
inactive: all other assays above

Nc1ccc(Cl)cc1Cl
not listed: [2] | [4]
inactive: all other assays above

C=CCOc1c(Br)cc(Br)cc1Br
active: [7] 43.4 µM
not listed: [2] | [4] | [6]
inactive: all other assays above

CCCCNc1ccc(NCCCC)c2c1C(=O)c1ccccc1C2=O
not listed: [3]
inactive: all other assays above

COc1ccc(-c2coc3cc(O)ccc3c2=O)cc1
not listed: [10]
inactive: all other assays above

C=C(C)c1cccc(C(C)(C)N=C=O)c1
inactive: [1] | [2] | [3] | [4] | [5] | [6]

O=c1cc(-c2ccccc2)oc2ccccc12
not listed: [6] | [10]
inactive: all other assays above

COC(F)(F)C(F)(C(F)(F)F)C(F)(F)F
inactive: [1] | [10] | [3] | [5] | [8] | [9]

C=C[C@](C)(O)CC[C@@H]1[C@@]2(C)CCCC(C)(C)[C@@H]2CC[C@@]1(C)O
not listed: [3] | [4]
inactive: all other assays above

C[C@]12CCC(=O)C=C1CC[C@@H]1[C@@H]2C(=O)C[C@@]2(C)[C@H]1CC[C@]2(O)C(=O)CO
not listed: [6] | [7] | [10]
inactive: all other assays above

C=CC(C)(CCC=C(C)C)OC(=O)CC(C)C (stereo not given)
inactive: [1] | [2] | [3] | [6] | [7] | [8]

CC(=O)OCC(=O)[C@@]12N=C(C)O[C@@H]1C[C@H]1[C@@H]3CCC4=CC(=O)C=C[C@]4(C)[C@H]3[C@@H](O)C[C@@]12C
active: [1] 0.0827 µM | [7] 17.1 µM
inactive: [2] | [3] | [6] | [8] | [9]

O=C1CCCCCCCCCCCCCCCO1
not listed: [4] | [10]
inactive: all other assays above

CC(=O)[C@H]1[C@H](C#N)C[C@H]2[C@@H]3CC=C4C[C@@H](O)CC[C@]4(C)[C@H]3CC[C@@]21C
not listed: [4] | [6] | [10]
inactive: all other assays above

CNC(=S)NN
inactive: [1] | [2] | [3] | [6] | [7] | [9]

CC1(C)O[C@@H]2C[C@H]3[C@@H]4C[C@H](F)C5=CC(=O)CC[C@]5(C)[C@H]4[C@@H](O)C[C@]3(C)[C@]2(C(=O)CO)O1
active: [1] 0.0728 µM
not listed: [4] | [10]
inactive: all other assays above

O=C(O)CCCC[C@@H]1SC[C@@H]2NC(=O)N[C@@H]21
inactive: [1] | [2] | [3] | [8] | [9]

CCCCCCCOC(=O)CCC
not listed: [4] | [6] | [10]
inactive: all other assays above

C#CC1(O)CC[C@H]2[C@@H]3CCC4=CCCC[C@@H]4[C@H]3CC[C@@]21C (stereo not given in full)
inactive: [1] | [4] | [6] | [8] | [9]
active: [2] 1.46 µM | [3] 1.81 µM

CCCCCCCCCCCCCCCCCC#N
not listed: [3] | [8] | [10]
inactive: all other assays above

CC1OC1C1CCC2(C)OC2C1 (stereo not given)
not listed: [5] | [8] | [10]
inactive: all other assays above

CC(C)CC(O)Cc1ccccc1 (stereo not given)
not listed: [3] | [7] | [10]
inactive: all other assays above

O=C1CCCN1CCO
inactive: [1] | [2] | [3] | [7] | [8]

CCCCC(CC)COC(=O)c1ccccc1O (stereo not given)
not listed: [3] | [6] | [10]
inactive: all other assays above

CCCCCC/C=C/C=O
inactive: [1] | [2] | [3] | [4] | [6] | [9]

NC(=O)NNC(N)=O
not listed: [3] | [5] | [10]
inactive: all other assays above
